Assay results as given in ChEMBL document CHEMBL2218924, “A broad activity screen in support of a chemogenomic map for kinase signalling research and drug discovery” (Biochem J, 2013).

Experiments:
[1] = target: T1, Ephrin type-A receptor 3 (Homo sapiens) (UniProt P29320); details: at 10 µM
T1 sequence (whole entry): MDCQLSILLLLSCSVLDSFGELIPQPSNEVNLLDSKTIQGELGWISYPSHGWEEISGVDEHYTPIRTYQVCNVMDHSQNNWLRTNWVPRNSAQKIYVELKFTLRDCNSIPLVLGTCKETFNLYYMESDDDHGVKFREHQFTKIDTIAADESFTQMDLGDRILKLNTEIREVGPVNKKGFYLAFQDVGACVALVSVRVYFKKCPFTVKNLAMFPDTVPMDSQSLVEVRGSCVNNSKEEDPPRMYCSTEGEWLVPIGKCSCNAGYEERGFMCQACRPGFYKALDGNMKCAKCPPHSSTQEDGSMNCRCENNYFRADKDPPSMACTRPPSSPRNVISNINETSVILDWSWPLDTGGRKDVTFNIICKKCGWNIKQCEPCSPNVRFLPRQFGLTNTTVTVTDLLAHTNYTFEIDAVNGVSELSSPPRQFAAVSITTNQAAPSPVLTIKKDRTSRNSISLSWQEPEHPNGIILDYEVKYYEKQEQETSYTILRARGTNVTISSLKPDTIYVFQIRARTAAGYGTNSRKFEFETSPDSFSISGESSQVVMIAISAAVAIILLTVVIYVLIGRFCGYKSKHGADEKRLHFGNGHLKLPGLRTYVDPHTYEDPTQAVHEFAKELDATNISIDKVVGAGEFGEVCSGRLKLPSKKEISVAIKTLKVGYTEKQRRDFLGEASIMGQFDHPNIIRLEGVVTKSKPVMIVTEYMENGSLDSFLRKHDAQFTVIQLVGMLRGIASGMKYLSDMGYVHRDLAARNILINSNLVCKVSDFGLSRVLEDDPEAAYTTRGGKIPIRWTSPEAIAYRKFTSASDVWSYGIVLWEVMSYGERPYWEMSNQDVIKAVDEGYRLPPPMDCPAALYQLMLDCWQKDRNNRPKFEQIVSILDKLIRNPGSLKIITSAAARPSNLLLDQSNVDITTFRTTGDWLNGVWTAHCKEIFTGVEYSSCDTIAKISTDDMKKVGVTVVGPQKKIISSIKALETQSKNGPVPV

[2] = target: Ephrin type-A receptor 4 (Homo sapiens) (UniProt P54764); details: at 1 µM
Ephrin type-A receptor 4 (Homo sapiens), sequence (P54764 whole entry): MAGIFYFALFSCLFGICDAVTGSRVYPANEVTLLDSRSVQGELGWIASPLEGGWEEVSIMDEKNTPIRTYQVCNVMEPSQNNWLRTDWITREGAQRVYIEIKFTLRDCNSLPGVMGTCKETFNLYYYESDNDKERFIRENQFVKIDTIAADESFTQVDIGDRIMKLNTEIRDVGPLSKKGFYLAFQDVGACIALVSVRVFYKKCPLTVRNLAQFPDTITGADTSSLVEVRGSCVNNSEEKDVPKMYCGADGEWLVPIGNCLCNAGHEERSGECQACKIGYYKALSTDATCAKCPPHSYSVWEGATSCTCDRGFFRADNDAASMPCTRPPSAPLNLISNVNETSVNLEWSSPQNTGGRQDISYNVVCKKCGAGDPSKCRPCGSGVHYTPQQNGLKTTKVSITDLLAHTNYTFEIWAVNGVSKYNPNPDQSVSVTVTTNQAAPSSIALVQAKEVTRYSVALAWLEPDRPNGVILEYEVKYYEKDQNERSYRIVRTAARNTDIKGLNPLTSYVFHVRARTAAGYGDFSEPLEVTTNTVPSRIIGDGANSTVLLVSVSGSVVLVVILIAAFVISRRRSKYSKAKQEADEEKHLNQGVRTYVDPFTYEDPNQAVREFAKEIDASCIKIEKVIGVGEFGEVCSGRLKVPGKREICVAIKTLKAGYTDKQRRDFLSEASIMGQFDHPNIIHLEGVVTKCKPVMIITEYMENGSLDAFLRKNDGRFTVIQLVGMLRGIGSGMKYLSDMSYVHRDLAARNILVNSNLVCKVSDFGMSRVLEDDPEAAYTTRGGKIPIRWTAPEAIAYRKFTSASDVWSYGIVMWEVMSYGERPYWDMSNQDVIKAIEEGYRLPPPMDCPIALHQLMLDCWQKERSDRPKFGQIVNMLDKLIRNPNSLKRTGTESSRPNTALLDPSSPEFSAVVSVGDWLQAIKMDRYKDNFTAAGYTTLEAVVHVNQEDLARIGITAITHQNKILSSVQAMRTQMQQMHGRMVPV

[3] = target: Ephrin type-A receptor 4 (Homo sapiens) (UniProt P54764); details: at 10 µM
[4] = target: Ephrin type-A receptor 5 (Homo sapiens) (UniProt P54756); details: at 1 µM
Ephrin type-A receptor 5 (Homo sapiens), sequence (P54756 whole entry): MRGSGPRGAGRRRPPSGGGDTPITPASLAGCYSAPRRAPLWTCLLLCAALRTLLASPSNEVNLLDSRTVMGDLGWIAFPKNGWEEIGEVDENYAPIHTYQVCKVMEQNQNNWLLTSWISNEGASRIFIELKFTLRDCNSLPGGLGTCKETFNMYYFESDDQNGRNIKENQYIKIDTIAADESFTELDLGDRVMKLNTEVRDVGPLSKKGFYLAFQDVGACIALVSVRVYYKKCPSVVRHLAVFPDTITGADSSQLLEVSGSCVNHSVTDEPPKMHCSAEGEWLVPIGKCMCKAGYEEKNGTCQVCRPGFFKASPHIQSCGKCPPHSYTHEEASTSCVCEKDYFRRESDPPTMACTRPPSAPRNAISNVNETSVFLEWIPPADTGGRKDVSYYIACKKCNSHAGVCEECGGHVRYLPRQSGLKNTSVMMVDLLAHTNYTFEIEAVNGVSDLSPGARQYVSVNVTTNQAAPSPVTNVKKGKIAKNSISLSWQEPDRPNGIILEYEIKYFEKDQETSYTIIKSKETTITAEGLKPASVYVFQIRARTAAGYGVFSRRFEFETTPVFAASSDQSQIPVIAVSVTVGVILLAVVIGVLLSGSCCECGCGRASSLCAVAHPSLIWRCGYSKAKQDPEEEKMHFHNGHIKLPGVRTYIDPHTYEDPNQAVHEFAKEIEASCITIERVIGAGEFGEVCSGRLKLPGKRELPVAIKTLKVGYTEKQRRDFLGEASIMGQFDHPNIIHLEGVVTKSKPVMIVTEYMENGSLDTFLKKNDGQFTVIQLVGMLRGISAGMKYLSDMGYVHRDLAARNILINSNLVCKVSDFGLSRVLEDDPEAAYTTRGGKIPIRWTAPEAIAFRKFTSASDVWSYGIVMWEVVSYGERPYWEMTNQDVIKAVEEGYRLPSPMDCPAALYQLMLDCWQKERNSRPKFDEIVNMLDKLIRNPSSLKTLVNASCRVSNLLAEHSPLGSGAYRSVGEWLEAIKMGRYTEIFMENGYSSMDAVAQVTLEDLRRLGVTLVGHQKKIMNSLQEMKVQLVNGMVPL

[5] = target: Ephrin type-A receptor 5 (Homo sapiens) (UniProt P54756); details: at 10 µM
[6] = target: Ephrin type-A receptor 7 (Homo sapiens) (UniProt Q15375); details: at 1 µM
Ephrin type-A receptor 7 (Homo sapiens), sequence (Q15375 28-998 limits assumed): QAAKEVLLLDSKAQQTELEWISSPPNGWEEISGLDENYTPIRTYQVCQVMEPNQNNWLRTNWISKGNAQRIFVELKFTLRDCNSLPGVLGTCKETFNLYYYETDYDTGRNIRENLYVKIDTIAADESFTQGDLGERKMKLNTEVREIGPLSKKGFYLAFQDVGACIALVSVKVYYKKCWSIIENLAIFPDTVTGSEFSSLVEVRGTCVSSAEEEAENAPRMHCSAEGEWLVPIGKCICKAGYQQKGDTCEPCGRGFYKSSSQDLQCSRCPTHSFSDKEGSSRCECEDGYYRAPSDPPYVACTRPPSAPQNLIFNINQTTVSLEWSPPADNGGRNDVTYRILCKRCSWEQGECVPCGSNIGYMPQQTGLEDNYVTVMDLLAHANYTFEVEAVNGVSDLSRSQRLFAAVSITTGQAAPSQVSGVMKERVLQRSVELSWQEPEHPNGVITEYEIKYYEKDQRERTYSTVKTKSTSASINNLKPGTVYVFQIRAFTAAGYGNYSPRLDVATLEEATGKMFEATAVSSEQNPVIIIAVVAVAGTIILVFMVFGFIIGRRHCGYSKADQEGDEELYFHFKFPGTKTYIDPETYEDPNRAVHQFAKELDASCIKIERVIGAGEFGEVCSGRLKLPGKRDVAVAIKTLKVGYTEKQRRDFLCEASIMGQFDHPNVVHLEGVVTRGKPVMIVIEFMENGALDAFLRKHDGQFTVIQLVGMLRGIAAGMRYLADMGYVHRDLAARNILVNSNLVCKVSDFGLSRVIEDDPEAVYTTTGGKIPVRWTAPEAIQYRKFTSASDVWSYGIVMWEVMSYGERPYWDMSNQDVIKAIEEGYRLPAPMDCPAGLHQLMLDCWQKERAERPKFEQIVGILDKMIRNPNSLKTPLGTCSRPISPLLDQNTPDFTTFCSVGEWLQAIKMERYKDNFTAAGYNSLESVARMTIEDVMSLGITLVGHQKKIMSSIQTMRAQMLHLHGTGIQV

[7] = target: Ephrin type-A receptor 7 (Homo sapiens) (UniProt Q15375); details: at 10 µM
[8] = target: T2, Ephrin type-A receptor 8 (Homo sapiens) (UniProt P29322); details: at 1 µM
T2 sequence (whole entry): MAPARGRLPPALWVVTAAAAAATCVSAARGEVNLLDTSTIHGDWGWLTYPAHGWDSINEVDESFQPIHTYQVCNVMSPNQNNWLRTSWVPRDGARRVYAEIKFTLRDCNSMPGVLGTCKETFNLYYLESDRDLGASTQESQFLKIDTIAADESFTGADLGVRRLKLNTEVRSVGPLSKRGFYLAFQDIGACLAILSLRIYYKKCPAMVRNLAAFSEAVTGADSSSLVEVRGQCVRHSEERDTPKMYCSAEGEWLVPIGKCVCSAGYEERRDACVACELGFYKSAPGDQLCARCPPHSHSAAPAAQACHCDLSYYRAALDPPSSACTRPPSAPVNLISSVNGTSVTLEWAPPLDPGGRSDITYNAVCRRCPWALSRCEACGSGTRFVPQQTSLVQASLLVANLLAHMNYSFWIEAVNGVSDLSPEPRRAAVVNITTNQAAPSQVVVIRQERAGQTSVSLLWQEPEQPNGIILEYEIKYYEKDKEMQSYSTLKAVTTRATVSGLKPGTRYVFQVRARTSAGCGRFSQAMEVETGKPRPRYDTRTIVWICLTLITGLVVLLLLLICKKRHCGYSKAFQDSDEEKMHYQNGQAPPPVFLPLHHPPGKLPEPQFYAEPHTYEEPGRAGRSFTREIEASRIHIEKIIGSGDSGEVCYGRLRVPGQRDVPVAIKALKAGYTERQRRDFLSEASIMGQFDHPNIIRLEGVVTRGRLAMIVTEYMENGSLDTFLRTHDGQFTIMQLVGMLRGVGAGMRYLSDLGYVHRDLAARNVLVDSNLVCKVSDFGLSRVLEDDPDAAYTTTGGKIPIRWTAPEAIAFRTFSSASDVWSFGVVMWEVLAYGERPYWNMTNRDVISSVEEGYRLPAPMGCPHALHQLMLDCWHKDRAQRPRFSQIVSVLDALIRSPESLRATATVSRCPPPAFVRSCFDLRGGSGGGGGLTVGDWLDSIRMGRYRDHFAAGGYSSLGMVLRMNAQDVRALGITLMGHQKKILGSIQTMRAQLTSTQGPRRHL

[9] = target: T2, Ephrin type-A receptor 8 (Homo sapiens); details: at 10 µM
[10] = target: T3, Ephrin type-B receptor 1 (Homo sapiens) (UniProt P54762); details: at 1 µM
T3 sequence (whole entry): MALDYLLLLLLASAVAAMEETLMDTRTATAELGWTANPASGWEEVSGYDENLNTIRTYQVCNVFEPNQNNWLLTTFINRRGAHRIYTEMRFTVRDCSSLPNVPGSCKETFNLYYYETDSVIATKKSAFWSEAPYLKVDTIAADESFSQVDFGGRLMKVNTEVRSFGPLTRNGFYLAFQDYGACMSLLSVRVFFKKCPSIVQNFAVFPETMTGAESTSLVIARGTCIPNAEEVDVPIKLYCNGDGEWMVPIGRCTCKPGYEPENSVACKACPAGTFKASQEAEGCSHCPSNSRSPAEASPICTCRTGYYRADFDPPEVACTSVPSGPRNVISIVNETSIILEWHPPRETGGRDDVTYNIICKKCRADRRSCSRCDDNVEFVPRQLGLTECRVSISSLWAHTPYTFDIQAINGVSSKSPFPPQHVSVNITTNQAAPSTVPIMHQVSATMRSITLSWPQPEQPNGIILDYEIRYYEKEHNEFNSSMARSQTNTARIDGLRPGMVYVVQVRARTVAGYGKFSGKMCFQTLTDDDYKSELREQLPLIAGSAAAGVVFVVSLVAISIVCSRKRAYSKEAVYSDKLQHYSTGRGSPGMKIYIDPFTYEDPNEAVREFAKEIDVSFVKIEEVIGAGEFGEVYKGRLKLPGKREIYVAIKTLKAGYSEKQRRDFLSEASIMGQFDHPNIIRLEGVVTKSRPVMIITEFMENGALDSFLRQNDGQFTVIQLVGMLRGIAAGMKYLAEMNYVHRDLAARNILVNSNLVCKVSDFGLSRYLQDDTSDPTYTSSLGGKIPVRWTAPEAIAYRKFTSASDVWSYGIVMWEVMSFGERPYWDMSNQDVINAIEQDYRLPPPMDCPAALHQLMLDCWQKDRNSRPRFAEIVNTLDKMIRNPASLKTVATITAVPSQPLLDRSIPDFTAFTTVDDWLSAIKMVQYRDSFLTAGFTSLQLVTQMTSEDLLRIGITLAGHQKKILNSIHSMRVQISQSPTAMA

[11] = target: T3, Ephrin type-B receptor 1 (Homo sapiens); details: at 10 µM
[12] = target: T4, Ephrin type-B receptor 2 (Homo sapiens) (UniProt P29323); details: at 1 µM
T4 sequence (whole entry): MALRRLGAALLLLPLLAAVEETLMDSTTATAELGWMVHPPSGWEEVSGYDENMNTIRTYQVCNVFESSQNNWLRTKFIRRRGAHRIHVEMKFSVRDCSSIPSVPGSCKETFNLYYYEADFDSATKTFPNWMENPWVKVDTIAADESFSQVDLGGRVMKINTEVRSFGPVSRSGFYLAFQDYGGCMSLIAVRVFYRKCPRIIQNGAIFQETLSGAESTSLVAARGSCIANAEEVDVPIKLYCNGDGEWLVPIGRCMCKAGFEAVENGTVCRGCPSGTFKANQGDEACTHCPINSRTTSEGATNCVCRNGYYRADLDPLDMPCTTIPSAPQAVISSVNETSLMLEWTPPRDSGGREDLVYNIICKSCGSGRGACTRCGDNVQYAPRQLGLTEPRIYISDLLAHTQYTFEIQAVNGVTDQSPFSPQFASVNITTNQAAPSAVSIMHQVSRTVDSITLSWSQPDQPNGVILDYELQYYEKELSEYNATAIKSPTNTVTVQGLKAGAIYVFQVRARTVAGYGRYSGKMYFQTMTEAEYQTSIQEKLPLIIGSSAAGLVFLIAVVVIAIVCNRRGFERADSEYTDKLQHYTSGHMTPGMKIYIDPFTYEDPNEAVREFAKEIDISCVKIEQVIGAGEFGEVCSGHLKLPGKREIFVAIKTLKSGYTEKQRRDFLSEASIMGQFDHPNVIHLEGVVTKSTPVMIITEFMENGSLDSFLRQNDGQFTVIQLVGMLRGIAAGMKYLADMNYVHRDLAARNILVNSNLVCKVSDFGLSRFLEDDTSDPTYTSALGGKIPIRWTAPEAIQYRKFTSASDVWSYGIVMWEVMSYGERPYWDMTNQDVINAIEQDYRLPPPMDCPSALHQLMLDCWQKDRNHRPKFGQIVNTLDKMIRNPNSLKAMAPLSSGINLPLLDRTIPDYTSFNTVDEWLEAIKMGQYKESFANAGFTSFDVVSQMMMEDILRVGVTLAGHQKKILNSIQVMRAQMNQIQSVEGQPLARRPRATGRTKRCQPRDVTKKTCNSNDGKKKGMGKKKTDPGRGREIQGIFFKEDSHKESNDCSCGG

[13] = target: T5, Ephrin type-B receptor 3 (Homo sapiens) (UniProt P54753); details: at 1 µM
T5 sequence (whole entry): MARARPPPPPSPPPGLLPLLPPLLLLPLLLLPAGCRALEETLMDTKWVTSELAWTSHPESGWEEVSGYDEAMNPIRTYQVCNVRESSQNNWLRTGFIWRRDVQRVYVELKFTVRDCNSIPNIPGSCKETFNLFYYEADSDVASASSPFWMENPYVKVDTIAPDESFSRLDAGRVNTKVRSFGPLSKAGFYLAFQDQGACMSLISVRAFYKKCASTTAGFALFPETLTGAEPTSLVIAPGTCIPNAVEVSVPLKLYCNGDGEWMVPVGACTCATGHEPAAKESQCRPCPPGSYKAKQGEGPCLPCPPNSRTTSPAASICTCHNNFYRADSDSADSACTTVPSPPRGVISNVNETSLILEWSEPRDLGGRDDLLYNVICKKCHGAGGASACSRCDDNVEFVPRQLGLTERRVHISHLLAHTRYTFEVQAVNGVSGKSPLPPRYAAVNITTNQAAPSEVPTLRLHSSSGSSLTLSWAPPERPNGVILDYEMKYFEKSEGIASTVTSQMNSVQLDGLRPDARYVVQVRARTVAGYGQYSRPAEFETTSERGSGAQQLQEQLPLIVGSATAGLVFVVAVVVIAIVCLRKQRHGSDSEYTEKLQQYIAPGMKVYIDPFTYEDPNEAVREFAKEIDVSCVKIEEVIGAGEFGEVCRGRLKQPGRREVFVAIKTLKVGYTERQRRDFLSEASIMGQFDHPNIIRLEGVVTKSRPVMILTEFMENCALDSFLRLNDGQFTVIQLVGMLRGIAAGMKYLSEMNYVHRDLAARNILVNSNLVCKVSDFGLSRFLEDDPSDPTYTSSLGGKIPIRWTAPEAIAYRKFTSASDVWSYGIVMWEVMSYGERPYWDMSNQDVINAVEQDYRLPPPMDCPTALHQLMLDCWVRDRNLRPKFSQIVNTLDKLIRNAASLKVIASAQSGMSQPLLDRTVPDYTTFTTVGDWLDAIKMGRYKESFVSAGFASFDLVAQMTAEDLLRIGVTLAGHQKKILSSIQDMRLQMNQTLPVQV

[14] = target: T5, Ephrin type-B receptor 3 (Homo sapiens); details: at 10 µM
[15] = target: T6, Ephrin type-B receptor 4 (Homo sapiens) (UniProt P54760); details: at 1 µM
T6 sequence (whole entry): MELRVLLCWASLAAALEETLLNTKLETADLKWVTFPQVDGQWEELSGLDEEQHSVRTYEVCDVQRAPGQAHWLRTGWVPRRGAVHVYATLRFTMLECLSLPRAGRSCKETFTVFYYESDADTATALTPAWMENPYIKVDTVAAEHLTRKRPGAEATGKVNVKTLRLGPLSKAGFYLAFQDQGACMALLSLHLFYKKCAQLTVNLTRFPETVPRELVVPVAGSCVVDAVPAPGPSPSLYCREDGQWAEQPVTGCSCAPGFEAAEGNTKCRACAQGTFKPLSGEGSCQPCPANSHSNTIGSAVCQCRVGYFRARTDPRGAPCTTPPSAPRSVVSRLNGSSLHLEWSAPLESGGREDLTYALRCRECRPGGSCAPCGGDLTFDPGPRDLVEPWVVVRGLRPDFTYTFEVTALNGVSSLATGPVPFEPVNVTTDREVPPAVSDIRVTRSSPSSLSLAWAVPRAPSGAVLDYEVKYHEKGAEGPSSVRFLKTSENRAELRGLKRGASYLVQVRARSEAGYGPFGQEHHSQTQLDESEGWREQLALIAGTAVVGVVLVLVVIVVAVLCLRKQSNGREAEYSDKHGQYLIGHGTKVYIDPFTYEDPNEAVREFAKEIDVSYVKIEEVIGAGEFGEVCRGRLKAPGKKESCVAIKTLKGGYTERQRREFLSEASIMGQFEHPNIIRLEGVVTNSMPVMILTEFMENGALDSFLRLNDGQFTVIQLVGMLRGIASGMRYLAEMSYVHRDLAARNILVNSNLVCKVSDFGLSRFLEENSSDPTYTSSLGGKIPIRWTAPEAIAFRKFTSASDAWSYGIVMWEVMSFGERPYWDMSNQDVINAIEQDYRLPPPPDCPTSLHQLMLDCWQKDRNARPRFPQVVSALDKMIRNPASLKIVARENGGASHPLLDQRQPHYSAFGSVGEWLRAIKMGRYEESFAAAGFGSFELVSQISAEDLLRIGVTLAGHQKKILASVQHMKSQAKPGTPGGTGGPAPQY

[16] = target: T6, Ephrin type-B receptor 4 (Homo sapiens); details: at 10 µM
[17] = target: Receptor tyrosine-protein kinase erbB-4 (Homo sapiens) (UniProt Q15303); details: at 1 µM
Receptor tyrosine-protein kinase erbB-4 (Homo sapiens), sequence (Q15303 whole entry): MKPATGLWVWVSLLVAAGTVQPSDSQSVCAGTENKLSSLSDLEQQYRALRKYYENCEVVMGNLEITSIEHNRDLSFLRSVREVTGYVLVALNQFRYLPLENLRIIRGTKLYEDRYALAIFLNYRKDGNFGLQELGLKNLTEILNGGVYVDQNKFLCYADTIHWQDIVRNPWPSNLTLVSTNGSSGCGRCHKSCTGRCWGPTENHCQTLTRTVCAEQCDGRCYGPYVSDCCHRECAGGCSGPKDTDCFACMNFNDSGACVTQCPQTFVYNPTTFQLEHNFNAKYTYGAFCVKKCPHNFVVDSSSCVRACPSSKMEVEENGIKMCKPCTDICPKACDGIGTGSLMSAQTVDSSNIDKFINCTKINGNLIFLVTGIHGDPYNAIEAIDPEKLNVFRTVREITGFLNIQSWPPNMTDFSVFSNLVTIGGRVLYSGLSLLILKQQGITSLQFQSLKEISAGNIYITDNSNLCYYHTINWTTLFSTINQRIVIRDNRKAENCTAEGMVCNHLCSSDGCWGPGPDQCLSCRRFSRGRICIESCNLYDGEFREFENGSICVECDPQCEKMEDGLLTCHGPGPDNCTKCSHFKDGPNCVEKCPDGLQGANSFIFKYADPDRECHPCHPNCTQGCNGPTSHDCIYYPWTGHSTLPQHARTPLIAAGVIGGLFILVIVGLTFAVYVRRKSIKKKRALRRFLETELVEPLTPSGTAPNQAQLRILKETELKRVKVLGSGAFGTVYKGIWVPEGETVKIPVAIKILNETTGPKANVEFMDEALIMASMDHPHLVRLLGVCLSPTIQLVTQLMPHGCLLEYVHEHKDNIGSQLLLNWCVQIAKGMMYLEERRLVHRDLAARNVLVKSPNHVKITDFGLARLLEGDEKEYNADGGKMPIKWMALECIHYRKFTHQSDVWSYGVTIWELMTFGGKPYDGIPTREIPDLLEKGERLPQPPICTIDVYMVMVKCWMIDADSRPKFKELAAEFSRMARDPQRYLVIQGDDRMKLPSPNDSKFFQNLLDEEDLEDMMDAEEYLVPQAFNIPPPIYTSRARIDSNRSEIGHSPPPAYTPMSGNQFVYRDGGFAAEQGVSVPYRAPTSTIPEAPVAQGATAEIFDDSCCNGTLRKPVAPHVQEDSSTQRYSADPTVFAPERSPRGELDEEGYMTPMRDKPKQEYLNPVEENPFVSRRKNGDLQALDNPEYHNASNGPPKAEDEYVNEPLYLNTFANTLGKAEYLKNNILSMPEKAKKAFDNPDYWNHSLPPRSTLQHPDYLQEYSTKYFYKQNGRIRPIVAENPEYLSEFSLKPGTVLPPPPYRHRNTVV

[18] = target: Receptor tyrosine-protein kinase erbB-4 (Homo sapiens) (UniProt Q15303); details: at 10 µM
[19] = target: Focal adhesion kinase 1 (Homo sapiens) (UniProt Q05397); details: at 1 µM

COc1cc2ncnc(N3CCN(C(=O)Nc4ccc(Oc5ccccc5)cc4)CC3)c2cc1OC
residual activity [1]: 112% | residual activity [2]: 99% | residual activity [3]: 101% | residual activity [4]: 117% | residual activity [5]: 124% | residual activity [6]: 95% | residual activity [7]: 93% | residual activity [8]: 87% | residual activity [9]: 99% | residual activity [10]: 96% | residual activity [11]: 102% | residual activity [12]: 114% | residual activity [13]: 110% (inactive) | residual activity [14]: 146% | residual activity [15]: 98% | residual activity [16]: 112% | residual activity [17]: 100% | residual activity [18]: 145% | residual activity [19]: 108%
